What was measured:
[1] = target: T1, 3-phosphoinositide-dependent protein kinase 1 (Homo sapiens) (UniProt O15530); settings: at 0.1 µM;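 note: values are mean inhibition of PDK1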
T1 sequence (whole entry): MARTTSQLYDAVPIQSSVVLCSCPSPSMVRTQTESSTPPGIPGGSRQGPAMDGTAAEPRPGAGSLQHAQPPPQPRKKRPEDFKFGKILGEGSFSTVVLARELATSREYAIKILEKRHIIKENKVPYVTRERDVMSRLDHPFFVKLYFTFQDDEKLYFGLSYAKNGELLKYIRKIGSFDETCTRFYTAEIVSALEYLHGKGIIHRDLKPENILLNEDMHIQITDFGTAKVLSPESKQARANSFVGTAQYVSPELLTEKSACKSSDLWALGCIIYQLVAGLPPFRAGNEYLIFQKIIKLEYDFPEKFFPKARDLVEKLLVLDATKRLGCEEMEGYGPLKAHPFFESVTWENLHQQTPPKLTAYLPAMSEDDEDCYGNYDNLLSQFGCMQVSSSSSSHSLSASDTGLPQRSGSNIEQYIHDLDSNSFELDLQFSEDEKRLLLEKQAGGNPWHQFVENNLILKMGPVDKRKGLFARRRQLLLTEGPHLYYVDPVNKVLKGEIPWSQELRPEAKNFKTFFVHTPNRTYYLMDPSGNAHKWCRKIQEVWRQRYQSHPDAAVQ

[2] = target: cAMP-dependent protein kinase catalytic subunit alpha (Homo sapiens) (UniProt P17612); settings: at 0.1 µM
[3] = target: cAMP-dependent protein kinase catalytic subunit alpha (Homo sapiens) (UniProt P17612); settings: at 1 µM
[4] = target: Protein kinase C alpha type (Homo sapiens) (UniProt P17252); settings: at 0.1 µM
[5] = target: Protein kinase C alpha type (Homo sapiens) (UniProt P17252); settings: at 1 µM
[6] = target: Protein kinase C beta type (Homo sapiens) (UniProt P05771); settings: at 0.1 µM
Sequence of Protein kinase C beta type (Homo sapiens) (P05771 2-671 limits assumed): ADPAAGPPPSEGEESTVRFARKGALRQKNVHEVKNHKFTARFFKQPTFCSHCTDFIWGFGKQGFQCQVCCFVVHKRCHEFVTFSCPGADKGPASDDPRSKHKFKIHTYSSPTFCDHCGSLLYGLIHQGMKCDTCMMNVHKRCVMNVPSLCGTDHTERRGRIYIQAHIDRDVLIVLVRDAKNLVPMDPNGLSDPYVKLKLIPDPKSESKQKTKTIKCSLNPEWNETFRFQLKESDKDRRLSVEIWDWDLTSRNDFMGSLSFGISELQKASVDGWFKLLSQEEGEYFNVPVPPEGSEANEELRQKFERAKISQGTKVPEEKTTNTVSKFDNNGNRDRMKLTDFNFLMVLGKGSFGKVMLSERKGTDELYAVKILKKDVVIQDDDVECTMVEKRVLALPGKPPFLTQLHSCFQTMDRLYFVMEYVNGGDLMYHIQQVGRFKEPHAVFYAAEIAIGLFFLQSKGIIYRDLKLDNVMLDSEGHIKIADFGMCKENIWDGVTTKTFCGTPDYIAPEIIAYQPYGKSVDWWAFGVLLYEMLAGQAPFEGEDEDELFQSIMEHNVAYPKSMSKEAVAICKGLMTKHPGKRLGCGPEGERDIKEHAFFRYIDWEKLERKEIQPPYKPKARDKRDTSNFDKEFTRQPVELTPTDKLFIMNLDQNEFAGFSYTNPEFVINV

[7] = target: Protein kinase C beta type (Homo sapiens) (UniProt P05771); settings: at 1 µM
[8] = target: Protein kinase C eta type (Homo sapiens) (UniProt P24723); settings: at 0.1 µM
Sequence of Protein kinase C eta type (Homo sapiens) (P24723 whole entry): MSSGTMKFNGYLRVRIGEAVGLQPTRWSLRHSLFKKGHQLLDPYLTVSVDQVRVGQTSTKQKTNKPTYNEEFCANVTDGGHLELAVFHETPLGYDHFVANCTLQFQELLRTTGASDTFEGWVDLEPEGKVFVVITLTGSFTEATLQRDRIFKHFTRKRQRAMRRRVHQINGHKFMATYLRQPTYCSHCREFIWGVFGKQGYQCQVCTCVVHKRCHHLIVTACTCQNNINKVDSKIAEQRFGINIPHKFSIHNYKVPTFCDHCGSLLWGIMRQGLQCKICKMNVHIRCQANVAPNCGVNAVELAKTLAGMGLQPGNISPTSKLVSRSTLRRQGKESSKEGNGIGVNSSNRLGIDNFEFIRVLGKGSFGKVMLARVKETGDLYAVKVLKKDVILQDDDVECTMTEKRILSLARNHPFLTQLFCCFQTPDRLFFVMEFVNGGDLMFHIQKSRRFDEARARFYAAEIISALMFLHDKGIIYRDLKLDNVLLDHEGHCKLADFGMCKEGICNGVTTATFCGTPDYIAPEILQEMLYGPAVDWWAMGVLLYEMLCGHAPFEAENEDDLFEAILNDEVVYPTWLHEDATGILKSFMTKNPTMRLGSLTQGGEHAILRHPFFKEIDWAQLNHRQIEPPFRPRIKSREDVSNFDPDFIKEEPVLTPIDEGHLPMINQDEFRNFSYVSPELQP

[9] = target: Protein kinase C eta type (Homo sapiens) (UniProt P24723); settings: at 1 µM
[10] = target: Protein kinase C gamma type (Homo sapiens) (UniProt P05129); settings: at 0.1 µM
[11] = target: Protein kinase C gamma type (Homo sapiens) (UniProt P05129); settings: at 1 µM
[12] = target: T2, Protein kinase C iota type (Homo sapiens) (UniProt P41743); settings: at 0.1 µM
T2 sequence (whole entry): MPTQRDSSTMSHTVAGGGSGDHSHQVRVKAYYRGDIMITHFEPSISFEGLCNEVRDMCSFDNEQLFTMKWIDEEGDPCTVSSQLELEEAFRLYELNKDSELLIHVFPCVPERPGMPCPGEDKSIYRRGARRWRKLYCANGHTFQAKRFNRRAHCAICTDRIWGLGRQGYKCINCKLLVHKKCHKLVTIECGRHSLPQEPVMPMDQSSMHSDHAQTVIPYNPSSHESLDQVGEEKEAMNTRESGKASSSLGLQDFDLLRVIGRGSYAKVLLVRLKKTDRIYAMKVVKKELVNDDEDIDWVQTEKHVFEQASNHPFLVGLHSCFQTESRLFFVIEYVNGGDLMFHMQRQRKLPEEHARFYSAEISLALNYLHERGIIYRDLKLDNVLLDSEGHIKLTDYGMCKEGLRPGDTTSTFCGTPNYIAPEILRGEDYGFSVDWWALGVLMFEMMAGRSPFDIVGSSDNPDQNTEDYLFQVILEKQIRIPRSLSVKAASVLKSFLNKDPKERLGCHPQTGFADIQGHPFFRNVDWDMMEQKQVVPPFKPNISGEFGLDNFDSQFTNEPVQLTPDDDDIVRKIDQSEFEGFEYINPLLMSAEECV

[13] = target: T2, Protein kinase C iota type (Homo sapiens); settings: at 1 µM
[14] = target: Protein kinase C theta type (Homo sapiens) (UniProt Q04759); settings: at 0.1 µM
Sequence of Protein kinase C theta type (Homo sapiens) (Q04759 whole entry, looked up): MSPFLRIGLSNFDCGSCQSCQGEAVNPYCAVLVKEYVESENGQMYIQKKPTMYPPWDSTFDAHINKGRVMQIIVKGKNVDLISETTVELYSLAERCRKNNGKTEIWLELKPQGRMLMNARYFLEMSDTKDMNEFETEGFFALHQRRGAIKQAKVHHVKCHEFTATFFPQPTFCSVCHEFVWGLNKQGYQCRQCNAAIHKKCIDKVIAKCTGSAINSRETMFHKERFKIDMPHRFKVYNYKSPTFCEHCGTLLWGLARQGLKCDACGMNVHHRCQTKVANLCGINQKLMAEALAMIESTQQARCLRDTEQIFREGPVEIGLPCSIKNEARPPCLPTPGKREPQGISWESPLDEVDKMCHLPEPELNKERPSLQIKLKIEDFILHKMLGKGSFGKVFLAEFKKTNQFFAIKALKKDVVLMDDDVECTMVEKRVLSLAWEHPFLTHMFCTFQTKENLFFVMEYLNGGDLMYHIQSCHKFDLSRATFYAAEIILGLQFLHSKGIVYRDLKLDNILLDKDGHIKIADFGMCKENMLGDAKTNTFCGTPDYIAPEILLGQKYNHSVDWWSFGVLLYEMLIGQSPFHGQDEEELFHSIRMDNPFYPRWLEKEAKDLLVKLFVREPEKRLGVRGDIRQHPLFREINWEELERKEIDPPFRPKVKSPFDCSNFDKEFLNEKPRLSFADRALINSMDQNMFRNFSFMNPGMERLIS

[15] = target: Protein kinase C theta type (Homo sapiens) (UniProt Q04759); settings: at 1 µM
[16] = target: Protein kinase C beta type (Homo sapiens) (UniProt P05771); settings: at 0.1 µM; remark: listed apart in the source
[17] = target: Protein kinase C beta type (Homo sapiens) (UniProt P05771); settings: at 1 µM; remark: listed apart in the source
[18] = target: T3, Serine/threonine-protein kinase D1 (Homo sapiens) (UniProt Q15139); settings: at 0.1 µM
T3 sequence (whole entry): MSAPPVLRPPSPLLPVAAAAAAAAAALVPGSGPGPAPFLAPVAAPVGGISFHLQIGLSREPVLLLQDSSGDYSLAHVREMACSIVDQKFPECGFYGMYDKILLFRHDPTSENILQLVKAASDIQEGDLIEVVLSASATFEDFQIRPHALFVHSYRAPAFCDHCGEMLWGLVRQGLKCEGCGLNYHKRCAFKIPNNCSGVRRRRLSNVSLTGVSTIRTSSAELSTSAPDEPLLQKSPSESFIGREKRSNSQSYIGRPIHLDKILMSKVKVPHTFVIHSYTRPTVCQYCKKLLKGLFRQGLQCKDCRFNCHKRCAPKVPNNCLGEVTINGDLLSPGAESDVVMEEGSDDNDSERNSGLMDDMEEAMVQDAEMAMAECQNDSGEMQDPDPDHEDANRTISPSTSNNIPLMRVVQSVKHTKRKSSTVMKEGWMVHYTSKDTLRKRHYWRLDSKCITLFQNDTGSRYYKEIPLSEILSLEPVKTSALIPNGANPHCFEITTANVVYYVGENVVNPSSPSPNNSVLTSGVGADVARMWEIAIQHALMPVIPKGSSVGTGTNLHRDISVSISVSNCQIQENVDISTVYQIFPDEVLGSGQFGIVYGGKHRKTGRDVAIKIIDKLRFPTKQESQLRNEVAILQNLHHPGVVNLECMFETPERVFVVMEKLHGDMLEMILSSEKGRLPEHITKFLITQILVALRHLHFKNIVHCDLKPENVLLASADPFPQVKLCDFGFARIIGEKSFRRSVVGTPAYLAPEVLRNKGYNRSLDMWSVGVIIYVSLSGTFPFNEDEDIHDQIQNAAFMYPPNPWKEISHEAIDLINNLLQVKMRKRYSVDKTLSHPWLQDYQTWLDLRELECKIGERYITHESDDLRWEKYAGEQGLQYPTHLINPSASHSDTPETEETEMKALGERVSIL

[19] = target: T3, Serine/threonine-protein kinase D1 (Homo sapiens); settings: at 1 µM
[20] = target: T4, Serine/threonine-protein kinase D2 (Homo sapiens) (UniProt Q9BZL6); settings: at 0.1 µM;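 note: reported percent inhibition values are means, part of the GSK PKIS kinase panel screen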
T4 sequence (whole entry): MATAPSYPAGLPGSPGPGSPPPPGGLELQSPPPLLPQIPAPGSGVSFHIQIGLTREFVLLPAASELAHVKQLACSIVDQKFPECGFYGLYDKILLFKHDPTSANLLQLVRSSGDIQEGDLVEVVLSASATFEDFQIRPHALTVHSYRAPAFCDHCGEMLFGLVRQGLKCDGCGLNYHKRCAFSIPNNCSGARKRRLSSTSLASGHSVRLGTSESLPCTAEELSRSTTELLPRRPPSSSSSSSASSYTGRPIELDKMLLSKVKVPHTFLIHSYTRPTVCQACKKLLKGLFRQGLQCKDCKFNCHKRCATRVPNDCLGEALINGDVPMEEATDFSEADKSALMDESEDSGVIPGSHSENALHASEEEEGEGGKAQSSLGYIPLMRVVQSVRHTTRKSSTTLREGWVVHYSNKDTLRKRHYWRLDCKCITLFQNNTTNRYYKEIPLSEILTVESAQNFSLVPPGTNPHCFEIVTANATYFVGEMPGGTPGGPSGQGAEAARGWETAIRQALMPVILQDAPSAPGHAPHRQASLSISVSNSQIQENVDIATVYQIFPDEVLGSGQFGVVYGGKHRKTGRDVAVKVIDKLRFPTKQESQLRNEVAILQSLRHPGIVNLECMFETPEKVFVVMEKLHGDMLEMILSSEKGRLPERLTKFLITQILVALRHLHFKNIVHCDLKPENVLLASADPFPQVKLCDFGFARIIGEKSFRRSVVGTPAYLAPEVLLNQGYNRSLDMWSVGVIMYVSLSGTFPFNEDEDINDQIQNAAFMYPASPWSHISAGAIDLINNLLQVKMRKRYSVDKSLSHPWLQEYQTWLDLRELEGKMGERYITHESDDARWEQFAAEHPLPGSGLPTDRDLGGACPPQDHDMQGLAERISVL

Structure (SMILES)	inhibition [1] [%]	inhibition [2] [%]	inhibition [3] [%]	inhibition [4] [%]	inhibition [5] [%]	inhibition [6] [%]	inhibition [7] [%]	inhibition [8] [%]	inhibition [9] [%]	inhibition [10] [%]	inhibition [11] [%]	inhibition [12] [%]	inhibition [13] [%]	inhibition [14] [%]	inhibition [15] [%]	inhibition [16] [%]	inhibition [17] [%]	inhibition [18] [%]	inhibition [19] [%]	inhibition [20] [%]
CS(=O)(=O)Nc1ccc(N/C=C2\C(=O)Nc3ccccc32)cc1	2.23	-2	0.29	-0.53	0.61	-0.94	-1.13	-0.7	-4.5	-3.28	0.03	-1.38	-0.98	-1.09	-0.74	-1.02	-0.85	-2.24	3.18	-0.04
CCn1c(-c2nonc2N)nc2c(C#CC(C)(C)O)nc(CN3CCCC3)cc21	0.46	8.62	44.9	2.29	6.77	3.02	14.2	19.5	67.3	3.19	8.24	0.19	1.41	2.28	7.85	3.25	6.65	1.55	5.93	1.71
NS(=O)(=O)c1cccc(-c2ccc3c(NC(=O)C4CC4)n[nH]c3c2)c1	-1.98	-0.94	0.85	-0.24	0.92	-0.11	2.66	-2.13	-2.3	-1.53	3.74	0.3	0.53	0.17	0.88	-0.62	2.57	-0.83	0.65	-0.79
CN(C)c1cc2c(Nc3ccc4nc(Cc5ccccc5)[nH]c4c3)ncnc2cn1	4.68	3.66	2.62	1.27	2.33	-1.06	2.6	3.25	3.62	3.66	4.36	2.13	2.77	2.25	4.22	1.18	3.96	4.29	6.67	5.21
Nc1ncnc2occ(-c3ccc(NC(=O)Nc4cc(C(F)(F)F)cc(C(F)(F)F)c4)cc3)c12	1.59	0.91	0.7	0.06	0.45	-0.8	-1.24	1.47	-0.03	3.16	-0.32	0.16	2.82	0.72	-1.36	0.68	0.44	1.17	1.94	1.61
N#Cc1c(NC(=O)c2cccc3ccccc23)sc2c1CCCC2	1.52	1.59	1.98	0.26	1.22	1.24	-1.28	3.52	3.65	2.48	0.67	1.98	2.38	1.69	0.74	2.18	2.04	4.23	4.24	2.17
COc1ccc2cc(-c3c(-c4ccncc4)nc(-c4ccc([S+](C)[O-])cc4)n3C)ccc2c1 (stereo not given)	0.4	1.97	9.5	0.25	0.94	0.88	7.1	2.61	-1.46	1.09	0.94	0.48	2.02	1.01	0.27	0.67	3.79	2.99	5.01	3.94
CCc1cccc(NC(=O)Nc2ccc(Oc3ccc4nc(NC(=O)OC)[nH]c4c3)cc2)c1	2.37	2.93	0.86	0.7	0.72	0.28	1.12	2.69	2.14	1.95	2	0.46	-1.58	0.42	1.12	-0.27	-1.17	1.25	1.01	0.52
O=C1Nc2ccc(C(=O)c3ccco3)cc2C1=Cc1cc(Cl)c(O)c(Cl)c1	3.22	1.97	4.78	1.38	3.32	-0.57	1.37	4.29	7.64	1.31	6.26	4.4	-0.01	2.45	7.59	1.83	3.01	2.76	6.32	2.72

Reference: ChEMBL document CHEMBL1961873, “Compounds: GSK PKIS; Assays: Nanosyn kinase panel” (2012)
